Results as given in the supplement of paper PMC11732987, “Enantioselective OTUD7B fragment discovery through chemoproteomics screening and high-throughput optimisation” (Communications Chemistry, 2025).

Key:
Assay in all cases: log2 ratio of Biotin-Ahx-Ub-VS probe labelling (fragment/DMSO); higher = less target engagement (more negative = stronger competition), active = hit call of the paper (q ≤ 0.05, log2 ratio ≤ -1)
Settings in all cases: compound concentration: 200 uM; treatment time: 3 h
USP42 = target: T1, USP42 (UniProt Q9H9J4)
T1 sequence (whole entry): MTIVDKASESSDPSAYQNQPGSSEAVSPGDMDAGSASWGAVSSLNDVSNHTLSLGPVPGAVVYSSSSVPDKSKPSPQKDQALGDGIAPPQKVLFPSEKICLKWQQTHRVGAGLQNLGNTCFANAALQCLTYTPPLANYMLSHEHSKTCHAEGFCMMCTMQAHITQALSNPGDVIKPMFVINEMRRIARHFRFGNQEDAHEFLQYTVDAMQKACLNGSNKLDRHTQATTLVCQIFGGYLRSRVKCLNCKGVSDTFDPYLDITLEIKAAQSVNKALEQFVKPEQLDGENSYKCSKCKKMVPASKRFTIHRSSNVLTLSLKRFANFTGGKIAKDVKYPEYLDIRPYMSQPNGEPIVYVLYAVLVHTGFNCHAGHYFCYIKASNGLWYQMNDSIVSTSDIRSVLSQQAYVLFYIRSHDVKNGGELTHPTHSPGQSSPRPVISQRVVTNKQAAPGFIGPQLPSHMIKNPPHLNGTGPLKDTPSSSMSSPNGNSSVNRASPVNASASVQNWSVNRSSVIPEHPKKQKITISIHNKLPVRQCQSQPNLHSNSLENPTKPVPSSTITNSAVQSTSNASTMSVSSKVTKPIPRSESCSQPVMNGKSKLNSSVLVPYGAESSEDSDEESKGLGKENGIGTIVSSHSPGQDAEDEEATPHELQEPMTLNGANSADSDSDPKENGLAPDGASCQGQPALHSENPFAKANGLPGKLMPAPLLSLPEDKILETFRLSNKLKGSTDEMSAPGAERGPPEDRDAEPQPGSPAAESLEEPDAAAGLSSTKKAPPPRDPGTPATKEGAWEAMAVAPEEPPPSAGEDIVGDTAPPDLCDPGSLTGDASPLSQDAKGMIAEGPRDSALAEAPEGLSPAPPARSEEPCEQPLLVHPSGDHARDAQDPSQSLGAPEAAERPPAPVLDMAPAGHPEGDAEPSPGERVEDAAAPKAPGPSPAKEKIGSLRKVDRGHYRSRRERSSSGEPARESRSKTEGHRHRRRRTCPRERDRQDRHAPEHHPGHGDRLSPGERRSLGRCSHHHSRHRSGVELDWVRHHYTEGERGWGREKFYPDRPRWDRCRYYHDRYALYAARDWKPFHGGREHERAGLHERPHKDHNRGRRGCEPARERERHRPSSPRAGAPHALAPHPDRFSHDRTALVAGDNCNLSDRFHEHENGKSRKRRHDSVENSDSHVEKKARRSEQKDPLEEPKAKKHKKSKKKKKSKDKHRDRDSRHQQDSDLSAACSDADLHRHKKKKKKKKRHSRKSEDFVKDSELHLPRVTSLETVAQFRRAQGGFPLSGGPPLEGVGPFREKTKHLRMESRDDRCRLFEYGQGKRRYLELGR
Method in brief: (§1)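 Each value is an average log2 ratio of fragment to vehicle, tested by unpaired t-test. The underlying Spectronaut label-free quantities were global-median-normalised, and only proteins with ≥2 unique peptides were included. Triplicate HEK293T lysate samples (495 µg) were exposed to fragment at 200 µM or vehicle for 3 h, then to Biotin-Ahx-Ub-VS at 0.5 µM final for 1 h, before NeutrAvidin enrichment of labelled DUBs, LysC and trypsin digestion, and diaPASEF LC-MS/MS.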

USP46 = USP46 (UniProt P62068)
USP46, sequence (P62068 whole entry): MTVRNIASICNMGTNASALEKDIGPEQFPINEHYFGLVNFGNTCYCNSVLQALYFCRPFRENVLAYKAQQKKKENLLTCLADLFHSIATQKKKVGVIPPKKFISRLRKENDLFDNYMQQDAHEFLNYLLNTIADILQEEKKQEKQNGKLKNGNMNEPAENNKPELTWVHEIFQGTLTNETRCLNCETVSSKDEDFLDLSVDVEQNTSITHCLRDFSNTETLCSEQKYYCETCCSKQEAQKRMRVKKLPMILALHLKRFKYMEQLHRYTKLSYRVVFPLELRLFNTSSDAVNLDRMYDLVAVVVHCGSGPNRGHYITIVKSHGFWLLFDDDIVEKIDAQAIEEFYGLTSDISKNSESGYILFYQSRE
Method in brief: as §1

USP47 = target: T2, USP47 (UniProt Q96K76)
T2 sequence (whole entry): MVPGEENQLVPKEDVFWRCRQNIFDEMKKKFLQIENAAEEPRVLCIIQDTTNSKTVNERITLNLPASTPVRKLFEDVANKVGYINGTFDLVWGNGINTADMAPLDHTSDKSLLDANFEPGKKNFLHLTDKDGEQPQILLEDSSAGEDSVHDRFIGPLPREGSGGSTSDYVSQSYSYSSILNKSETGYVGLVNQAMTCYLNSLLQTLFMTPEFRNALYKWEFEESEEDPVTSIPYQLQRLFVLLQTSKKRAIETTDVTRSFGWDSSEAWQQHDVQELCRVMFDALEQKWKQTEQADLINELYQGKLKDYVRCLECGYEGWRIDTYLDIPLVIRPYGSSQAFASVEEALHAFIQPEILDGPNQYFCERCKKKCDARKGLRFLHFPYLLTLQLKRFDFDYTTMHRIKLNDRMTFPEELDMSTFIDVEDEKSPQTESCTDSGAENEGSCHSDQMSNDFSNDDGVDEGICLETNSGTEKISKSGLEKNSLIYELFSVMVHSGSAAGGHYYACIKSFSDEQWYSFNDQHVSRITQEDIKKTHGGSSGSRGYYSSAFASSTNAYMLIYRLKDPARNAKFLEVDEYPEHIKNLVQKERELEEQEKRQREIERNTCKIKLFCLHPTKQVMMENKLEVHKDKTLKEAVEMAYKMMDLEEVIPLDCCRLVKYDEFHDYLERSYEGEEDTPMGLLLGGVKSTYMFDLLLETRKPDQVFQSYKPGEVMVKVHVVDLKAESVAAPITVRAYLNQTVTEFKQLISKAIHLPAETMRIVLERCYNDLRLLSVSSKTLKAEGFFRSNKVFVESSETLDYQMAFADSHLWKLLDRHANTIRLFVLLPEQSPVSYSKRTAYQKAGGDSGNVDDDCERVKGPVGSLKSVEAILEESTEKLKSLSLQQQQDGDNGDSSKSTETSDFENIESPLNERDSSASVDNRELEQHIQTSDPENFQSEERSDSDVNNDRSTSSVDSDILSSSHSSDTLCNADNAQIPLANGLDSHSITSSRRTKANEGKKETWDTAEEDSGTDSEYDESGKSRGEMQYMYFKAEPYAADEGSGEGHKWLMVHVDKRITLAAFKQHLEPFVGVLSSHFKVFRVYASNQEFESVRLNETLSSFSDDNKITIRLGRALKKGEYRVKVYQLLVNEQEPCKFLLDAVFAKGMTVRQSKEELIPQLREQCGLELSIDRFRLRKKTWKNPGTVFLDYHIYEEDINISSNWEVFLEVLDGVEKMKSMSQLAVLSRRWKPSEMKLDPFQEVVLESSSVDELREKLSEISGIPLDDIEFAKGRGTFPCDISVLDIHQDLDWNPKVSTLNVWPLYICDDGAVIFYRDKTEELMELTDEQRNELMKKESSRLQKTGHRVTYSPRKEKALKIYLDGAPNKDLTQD
Method in brief: as §1

USP48 = target: T3, USP48 (UniProt Q86UV5)
T3 sequence (whole entry): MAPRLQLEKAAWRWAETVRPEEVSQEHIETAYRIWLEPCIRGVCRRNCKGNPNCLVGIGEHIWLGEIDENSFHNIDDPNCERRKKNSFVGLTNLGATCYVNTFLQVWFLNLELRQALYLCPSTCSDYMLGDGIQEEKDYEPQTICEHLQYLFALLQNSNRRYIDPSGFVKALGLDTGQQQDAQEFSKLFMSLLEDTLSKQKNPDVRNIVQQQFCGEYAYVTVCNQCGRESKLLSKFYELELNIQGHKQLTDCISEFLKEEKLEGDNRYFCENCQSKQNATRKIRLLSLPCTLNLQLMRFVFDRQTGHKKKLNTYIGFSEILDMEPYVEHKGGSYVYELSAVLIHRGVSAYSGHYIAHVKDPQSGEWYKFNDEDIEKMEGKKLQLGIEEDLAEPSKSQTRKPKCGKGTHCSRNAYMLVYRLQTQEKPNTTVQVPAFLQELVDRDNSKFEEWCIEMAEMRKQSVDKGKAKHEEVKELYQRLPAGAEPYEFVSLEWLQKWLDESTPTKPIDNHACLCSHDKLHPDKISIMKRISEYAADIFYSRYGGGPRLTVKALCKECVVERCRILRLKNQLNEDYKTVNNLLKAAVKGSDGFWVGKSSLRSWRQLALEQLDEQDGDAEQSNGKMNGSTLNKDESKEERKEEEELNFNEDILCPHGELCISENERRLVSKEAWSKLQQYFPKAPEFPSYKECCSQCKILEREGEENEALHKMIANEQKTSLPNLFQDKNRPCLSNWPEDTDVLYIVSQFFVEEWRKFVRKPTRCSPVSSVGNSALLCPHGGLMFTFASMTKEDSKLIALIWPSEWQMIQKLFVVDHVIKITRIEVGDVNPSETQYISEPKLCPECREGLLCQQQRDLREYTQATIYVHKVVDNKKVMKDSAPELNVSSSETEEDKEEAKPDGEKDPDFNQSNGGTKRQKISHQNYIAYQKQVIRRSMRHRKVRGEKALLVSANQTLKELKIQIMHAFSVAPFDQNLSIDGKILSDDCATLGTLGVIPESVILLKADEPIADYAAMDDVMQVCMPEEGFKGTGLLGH
Method in brief: as §1

USP5 = target: T4, USP5 (UniProt P45974)
T4 sequence (whole entry): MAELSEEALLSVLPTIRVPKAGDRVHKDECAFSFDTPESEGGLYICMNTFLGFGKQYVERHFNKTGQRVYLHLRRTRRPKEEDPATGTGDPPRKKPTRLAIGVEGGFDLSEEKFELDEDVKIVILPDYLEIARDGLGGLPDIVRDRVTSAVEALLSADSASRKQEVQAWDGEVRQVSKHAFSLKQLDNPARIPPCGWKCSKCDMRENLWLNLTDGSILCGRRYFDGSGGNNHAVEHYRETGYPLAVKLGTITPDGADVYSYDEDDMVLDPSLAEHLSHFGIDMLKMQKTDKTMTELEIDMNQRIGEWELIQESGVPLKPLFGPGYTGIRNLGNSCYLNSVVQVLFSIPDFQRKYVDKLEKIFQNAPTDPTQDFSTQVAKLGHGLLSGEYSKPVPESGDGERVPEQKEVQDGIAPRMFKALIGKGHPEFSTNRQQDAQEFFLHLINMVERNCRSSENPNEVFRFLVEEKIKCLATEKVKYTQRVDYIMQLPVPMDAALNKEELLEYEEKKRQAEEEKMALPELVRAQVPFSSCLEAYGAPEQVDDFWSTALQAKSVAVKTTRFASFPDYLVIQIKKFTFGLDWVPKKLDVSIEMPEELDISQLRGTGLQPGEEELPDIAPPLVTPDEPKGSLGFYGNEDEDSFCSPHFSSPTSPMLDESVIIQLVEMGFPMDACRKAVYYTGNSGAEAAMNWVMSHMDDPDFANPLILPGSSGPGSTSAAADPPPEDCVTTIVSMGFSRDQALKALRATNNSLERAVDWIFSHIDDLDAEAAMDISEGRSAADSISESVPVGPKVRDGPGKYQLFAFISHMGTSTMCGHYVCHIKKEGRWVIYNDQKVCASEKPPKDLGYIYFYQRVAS
Method in brief: as §1

USP54 = USP54 (UniProt Q70EL1)
USP54, sequence (Q70EL1 whole entry): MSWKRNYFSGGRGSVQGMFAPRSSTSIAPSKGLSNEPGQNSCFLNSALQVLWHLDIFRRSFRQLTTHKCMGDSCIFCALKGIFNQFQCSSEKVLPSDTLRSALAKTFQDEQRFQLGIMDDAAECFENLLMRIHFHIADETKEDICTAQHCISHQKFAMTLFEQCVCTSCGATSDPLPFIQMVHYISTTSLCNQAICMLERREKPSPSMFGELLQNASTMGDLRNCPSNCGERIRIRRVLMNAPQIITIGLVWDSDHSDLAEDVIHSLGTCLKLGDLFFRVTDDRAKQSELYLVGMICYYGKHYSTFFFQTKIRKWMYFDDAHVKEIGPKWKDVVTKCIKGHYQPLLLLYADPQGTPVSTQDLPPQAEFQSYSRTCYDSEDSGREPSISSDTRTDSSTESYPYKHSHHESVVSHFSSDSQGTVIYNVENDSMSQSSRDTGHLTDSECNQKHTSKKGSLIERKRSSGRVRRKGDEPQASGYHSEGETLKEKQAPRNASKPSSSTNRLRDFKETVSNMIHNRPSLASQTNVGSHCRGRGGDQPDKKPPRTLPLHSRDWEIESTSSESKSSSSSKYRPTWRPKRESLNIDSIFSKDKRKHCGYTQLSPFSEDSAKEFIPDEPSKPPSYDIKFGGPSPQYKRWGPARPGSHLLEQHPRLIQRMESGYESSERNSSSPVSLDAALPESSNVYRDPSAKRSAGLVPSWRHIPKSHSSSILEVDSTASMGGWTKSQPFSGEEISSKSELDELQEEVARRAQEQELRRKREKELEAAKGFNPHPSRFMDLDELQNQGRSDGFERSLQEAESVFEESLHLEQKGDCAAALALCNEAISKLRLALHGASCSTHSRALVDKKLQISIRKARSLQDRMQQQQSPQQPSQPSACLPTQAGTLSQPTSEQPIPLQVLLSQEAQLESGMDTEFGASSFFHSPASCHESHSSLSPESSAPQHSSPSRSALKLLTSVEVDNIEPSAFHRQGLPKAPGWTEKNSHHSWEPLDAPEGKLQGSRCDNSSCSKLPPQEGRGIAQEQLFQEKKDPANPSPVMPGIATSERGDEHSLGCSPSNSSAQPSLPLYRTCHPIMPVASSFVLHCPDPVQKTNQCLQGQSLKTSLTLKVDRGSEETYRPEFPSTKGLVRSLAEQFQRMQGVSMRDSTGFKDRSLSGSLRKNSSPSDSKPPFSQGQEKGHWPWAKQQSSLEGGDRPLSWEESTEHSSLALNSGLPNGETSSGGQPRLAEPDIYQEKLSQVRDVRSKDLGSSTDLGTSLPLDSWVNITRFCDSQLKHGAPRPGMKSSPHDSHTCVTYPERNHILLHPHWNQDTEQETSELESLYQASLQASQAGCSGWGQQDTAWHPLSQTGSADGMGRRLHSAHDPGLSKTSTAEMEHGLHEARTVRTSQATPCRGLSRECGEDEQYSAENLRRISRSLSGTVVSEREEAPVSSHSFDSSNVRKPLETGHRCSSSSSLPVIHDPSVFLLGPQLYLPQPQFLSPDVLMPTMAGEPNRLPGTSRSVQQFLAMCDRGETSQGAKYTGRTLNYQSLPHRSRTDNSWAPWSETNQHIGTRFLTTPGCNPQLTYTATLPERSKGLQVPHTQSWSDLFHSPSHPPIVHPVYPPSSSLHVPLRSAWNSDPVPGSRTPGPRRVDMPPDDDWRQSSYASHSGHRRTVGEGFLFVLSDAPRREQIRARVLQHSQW
Method in brief: as §1

USP7 = USP7 (UniProt Q93009)
Method in brief: as §1

USP8 = target: T5, USP8 (UniProt P40818)
T5 sequence (whole entry): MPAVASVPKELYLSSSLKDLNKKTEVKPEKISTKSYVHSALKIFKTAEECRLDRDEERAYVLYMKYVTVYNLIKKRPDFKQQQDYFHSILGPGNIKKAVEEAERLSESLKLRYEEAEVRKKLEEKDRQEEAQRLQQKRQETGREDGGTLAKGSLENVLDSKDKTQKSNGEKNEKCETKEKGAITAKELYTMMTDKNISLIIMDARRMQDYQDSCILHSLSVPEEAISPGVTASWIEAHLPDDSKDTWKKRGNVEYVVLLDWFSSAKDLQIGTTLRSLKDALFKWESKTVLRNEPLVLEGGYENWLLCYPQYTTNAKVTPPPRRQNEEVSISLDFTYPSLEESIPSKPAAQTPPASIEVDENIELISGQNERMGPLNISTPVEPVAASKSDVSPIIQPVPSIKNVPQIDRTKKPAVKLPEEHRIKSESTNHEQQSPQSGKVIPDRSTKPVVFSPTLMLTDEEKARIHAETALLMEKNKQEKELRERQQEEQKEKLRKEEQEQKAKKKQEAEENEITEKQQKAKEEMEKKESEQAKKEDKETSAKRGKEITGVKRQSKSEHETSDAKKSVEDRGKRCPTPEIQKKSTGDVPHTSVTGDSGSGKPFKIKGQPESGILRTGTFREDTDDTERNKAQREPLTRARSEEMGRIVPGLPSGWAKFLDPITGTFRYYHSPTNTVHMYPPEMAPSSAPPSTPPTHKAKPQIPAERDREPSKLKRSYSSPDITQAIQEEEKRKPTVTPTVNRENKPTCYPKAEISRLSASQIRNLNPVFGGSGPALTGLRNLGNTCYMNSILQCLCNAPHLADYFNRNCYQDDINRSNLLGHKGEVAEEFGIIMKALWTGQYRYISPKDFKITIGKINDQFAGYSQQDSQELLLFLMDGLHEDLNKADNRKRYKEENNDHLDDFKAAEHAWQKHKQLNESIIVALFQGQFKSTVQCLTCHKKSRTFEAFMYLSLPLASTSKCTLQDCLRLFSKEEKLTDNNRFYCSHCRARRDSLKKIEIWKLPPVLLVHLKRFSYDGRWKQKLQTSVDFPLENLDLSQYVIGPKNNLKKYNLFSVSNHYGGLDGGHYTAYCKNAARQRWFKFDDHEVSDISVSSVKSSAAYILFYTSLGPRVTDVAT
Method in brief: as §1

USP9X = USP9X (UniProt Q93008)
USP9X, sequence (Q93008 whole entry): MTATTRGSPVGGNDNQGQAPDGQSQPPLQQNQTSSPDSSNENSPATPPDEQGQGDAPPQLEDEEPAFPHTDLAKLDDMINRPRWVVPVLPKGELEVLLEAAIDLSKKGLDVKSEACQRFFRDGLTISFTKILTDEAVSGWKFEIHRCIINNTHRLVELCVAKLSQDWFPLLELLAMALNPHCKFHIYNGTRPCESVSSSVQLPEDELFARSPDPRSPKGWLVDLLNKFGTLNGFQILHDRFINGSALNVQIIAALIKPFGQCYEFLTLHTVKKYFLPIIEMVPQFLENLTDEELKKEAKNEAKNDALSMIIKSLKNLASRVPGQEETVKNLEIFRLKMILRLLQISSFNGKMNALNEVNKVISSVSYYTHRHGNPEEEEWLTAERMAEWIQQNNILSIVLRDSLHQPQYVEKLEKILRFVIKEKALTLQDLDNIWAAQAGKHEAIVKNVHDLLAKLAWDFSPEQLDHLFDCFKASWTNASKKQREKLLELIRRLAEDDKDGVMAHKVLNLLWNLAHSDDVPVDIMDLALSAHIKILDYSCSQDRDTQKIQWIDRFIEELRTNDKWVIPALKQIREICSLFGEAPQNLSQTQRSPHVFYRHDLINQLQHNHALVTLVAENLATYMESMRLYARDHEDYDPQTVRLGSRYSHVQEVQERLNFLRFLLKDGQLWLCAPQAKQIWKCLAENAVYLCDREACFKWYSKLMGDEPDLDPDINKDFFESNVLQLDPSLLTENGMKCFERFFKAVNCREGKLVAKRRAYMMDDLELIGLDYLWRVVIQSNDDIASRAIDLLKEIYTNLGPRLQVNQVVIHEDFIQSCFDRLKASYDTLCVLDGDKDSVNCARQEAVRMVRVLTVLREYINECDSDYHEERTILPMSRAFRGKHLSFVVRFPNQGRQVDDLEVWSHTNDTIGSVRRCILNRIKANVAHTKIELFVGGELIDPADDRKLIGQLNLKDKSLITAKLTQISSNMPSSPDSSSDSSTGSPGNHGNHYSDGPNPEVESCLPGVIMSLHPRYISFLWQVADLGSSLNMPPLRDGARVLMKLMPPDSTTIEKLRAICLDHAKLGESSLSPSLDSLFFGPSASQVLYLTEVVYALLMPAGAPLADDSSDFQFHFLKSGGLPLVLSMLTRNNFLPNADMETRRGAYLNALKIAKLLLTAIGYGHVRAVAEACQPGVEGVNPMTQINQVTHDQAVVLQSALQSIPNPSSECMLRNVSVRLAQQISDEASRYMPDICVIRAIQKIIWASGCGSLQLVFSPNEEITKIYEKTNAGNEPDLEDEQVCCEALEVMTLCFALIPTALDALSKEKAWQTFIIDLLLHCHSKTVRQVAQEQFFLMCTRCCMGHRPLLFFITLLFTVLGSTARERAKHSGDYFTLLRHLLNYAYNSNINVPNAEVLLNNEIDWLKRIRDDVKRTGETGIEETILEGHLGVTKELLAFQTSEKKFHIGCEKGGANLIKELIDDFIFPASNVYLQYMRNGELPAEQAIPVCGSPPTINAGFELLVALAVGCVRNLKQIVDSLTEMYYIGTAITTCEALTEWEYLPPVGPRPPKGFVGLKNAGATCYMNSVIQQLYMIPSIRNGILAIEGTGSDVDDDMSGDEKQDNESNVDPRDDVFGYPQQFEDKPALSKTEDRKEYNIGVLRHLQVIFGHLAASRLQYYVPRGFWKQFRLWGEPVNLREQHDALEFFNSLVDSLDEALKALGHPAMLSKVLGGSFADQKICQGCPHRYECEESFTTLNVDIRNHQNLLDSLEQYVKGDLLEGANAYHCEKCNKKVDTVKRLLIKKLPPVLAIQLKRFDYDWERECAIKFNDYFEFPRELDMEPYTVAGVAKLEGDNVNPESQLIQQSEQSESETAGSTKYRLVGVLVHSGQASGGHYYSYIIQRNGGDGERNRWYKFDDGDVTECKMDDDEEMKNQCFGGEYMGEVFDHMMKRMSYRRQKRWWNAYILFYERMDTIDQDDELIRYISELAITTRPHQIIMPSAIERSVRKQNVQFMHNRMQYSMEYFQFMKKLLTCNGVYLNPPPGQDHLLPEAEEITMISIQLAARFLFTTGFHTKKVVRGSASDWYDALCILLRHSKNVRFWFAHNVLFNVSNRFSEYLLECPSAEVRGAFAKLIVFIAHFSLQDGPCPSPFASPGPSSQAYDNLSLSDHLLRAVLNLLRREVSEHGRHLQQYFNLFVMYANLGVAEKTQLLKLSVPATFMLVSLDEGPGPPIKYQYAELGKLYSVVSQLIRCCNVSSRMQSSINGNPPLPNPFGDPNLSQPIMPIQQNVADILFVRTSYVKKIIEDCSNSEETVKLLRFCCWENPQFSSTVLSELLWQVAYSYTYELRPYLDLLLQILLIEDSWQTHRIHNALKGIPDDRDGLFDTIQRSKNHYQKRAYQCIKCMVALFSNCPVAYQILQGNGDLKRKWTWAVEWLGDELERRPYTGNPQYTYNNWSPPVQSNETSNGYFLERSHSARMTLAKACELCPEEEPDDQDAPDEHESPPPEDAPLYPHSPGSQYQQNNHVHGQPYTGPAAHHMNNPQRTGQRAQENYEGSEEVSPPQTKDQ
Method in brief: as §1

UniProt O00487 = target: UniProt O00487
UniProt O00487, sequence (O00487 whole entry): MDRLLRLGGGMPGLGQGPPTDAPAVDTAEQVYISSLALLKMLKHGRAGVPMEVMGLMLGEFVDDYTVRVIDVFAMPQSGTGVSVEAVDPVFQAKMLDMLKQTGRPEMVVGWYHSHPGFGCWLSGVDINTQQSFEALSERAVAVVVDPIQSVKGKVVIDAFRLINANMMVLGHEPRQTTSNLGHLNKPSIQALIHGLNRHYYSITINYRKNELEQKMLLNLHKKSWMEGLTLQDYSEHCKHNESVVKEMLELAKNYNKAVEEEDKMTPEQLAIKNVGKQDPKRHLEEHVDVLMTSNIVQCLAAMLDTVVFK
Method in brief: as §1

Measured: log2 ratio of Biotin-Ahx-Ub-VS probe labelling

Cl.Cn1c(CNC(=O)CCl)nc2cccnc21
inactive: USP42 -0.141 | USP46 -0.0593 | USP47 -0.0713 | USP48 -0.0748 | USP5 -0.0112 | USP54 0.0986 | USP7 -0.133 | USP8 -0.0336 | USP9X -0.29 | UniProt O00487 -0.167
